Experimental data: PubChem BioAssay (Tox21)
Records with an inconclusive call do not appear. The source made the active and inactive calls. Calls follow the shape of the dose curve; as a rule, active = well fitted inhibition curve with a large enough effect in the signal ratio in the repeat runs, with a control signal flat; inconclusive = weak or mixed curves, or effect the other way; inactive = flat fitted curve, though single readings scatter; the % refers to the signal ratio.

The compounds below were run against D(2) dopamine receptor (Homo sapiens) (UniProt P14416) (assay: Dopamine D2 receptor (DRD2) small molecule antagonists, cell-based qHTS assay (AID 1963595)). Conditions: HEK293-DRD2 cAMP HTRF antagonist mode; series mostly up to 92.4 µM; activity change, negative = inhibition: at the top concentration.
Sequence of D(2) dopamine receptor (Homo sapiens) (P14416 whole entry, looked up): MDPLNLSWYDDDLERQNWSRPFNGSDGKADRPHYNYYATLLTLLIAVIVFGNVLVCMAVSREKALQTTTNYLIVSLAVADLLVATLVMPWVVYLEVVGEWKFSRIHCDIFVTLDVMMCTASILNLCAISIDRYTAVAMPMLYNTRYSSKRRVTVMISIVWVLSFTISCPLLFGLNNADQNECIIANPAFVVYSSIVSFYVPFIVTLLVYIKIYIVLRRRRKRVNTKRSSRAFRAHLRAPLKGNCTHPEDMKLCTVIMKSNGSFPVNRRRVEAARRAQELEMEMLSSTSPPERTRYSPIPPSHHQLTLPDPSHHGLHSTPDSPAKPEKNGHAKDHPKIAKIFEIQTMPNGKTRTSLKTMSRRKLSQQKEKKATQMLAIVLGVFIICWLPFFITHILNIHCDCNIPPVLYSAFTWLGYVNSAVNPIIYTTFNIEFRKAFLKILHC
How it was run: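 HEK293 cells stably expressing DRD2, preincubated with 0.1 mM Ro20-1724 and compounds 10 min, were stimulated with 200 nM NKH477 plus 12 nM quinpirole for 30 min at room temperature; cAMP measured by HTRF (665/620 nm).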
% is scaled to controls: 0 for no effect and ±100 for the full control effect.

Row | Structure (SMILES) | activity change, negative = inhibition
1 | CCN1C=CN(C)C1C (stereo not drawn) | 5.52% (inactive)
2 | CN(C)CCOCCO | 3.34% (inactive)
3 | CCCCOC(=O)CCCCC(=O)OCCCC | 5.11% (inactive)
4 | COC1CCC=CO1 (stereo not drawn) | 1.09% (inactive)
5 | CCOCCn1c(N2CCCN(C)CC2)nc2ccccc21 | 0.474% [at 42.5 µM] (inactive)
6 | COCc1nnc(-c2ccc[n+]([O-])c2)n1-c1c(Cl)c(Cl)cc2[nH]c(=O)c(=O)[nH]c12 | 4.45% (inactive)
7 | CN(C(=O)CN(CCO)CC(=O)N(C)C(C)(C)Cc1ccccc1)C(C)(C)Cc1ccccc1 | -26.5% [at 42.5 µM] (inactive)
8 | CN(C)c1ccc(C2(c3ccc(N(C)C)cc3)OC(=O)c3cc(N(C)C)ccc32)cc1 | -5.71% (inactive)
